Shown are actives, neighbours in structure and some others; about 1.8% of the full set was active somewhere.
PfHsp40 rescue: rescue of PfHsp40-mediated yeast toxicity. AID 504582. S. cerevisiae expressing PfHsp40, growth rescue, ATP luminescence. growth rescue, % at 12.5 µM. 340,000 compounds, 0.68% hits; in the data active = growth rescue above about 28%, passing the limit was not always enough;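 also: yeast W303a lacking pdr1 and pdr3 grown in galactose medium; growth measured after three days at 30 °C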
VHR inh abs: inhibitors of human VHR1 phosphatase (DUSP3) | P51452 | inhibition, % at 13.3 µM | recombinant VHR phosphatase, pNPP absorbance | AID 1654 | 290,000 compounds, 0.52% hits; in the data active = inhibition above about 50%
Target sequence (P51452 whole entry, looked up): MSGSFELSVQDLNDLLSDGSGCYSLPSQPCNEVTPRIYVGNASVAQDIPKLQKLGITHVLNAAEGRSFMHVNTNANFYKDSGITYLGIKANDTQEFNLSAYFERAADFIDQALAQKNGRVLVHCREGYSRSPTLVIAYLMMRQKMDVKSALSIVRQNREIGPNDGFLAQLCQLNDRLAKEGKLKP
RN4220 kill: kills Staphylococcus aureus RN4220. inhibition, % (no concentration beside the values). 330,000 compounds, 0.33% hits. S. aureus RN4220 growth, OD600, 16 h. AID 1259311; in the data active = inhibition above about 85%;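 also: plate controls were untreated cells for no effect and reference antibiotic for full effect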
PrPC surface inh: cell surface PrPC inhibition, primary TR-FRET screen; P04156; TR-FRET read-out; inhibition, % at 13.8 µM; 370,000 compounds, 0.43% hits; AID 720596; in the data active = inhibition above about 24%; also: 0% = median of the test wells and 100% = reference compound wells
Sa ugtP lethal: compounds lethal to S. aureus RN4220 ugtP deletion mutant; OD600 growth, 16 h; growth inhibition, % (concentration not given with the values); 330,000 compounds, 0.54% hits; AID 1259309; in the data active = growth inhibition above about 68%;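 also: plate controls were untreated wells for no effect and antibiotic for full effect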
* marks the source's active call; other numbers are inactive results.

C#CCNC(=O)C1=CC(c2coc3ccccc3c2=O)CC(OCCCCO)O1 (stereo not given) was read as RN4220 kill 7 and Sa ugtP lethal 11.
Screening CCCC(=O)N1CC(=O)Nc2ccc(Br)cc2C1c1ccc(F)cc1 (stereo not given) returned PfHsp40 rescue 2, VHR inh abs 16, RN4220 kill 1, PrPC surface inh -3 and Sa ugtP lethal 5.
Screening Fc1ccc(NN=C(c2ccccc2)c2ccccn2)cc1 returned RN4220 kill 12 and Sa ugtP lethal 45.
Screening COC(=O)C1=C(c2cccc(OCc3ccccc3)c2)CC2CCC1N2C(=O)NCc1ccccc1 (stereo not given) returned RN4220 kill -3 and Sa ugtP lethal 4.
Screening CCOc1ccc(/C=C/[N+](=O)[O-])c2ccccc12 returned PfHsp40 rescue 0, VHR inh abs 20, RN4220 kill 96* and Sa ugtP lethal 95*.
For CC(=O)N1c2ccc(S(=O)(=O)N3CCCCC3)cc2CC1C(=O)NCc1ccccc1C (stereo not given) the results were PfHsp40 rescue 1, VHR inh abs 52*, RN4220 kill 1, PrPC surface inh -1 and Sa ugtP lethal 7.
`COC(=O)C1=C(C(=O)OC)[N+]2=C3N(C(=O)NC2(C)C)C(CO)C[C@@]32c3ccccc3N(Cc3ccccc3)C12` (stereo not given in full) gave RN4220 kill 3 and Sa ugtP lethal 0.
For CCc1ccc(-c2nc(-c3ccncc3)no2)cc1 the results were PfHsp40 rescue -2, VHR inh abs 57*, RN4220 kill 4, PrPC surface inh 11 and Sa ugtP lethal 6.
Screening COc1ccc(C)cc1S(=O)(=O)N1CCN(C(=O)c2ncoc2-c2ccc(F)cc2)CC1 returned PfHsp40 rescue 18, VHR inh abs 53*, RN4220 kill 1, PrPC surface inh -8 and Sa ugtP lethal 2.
CCC(/C=C1\Sc2ccc(OC)cc2N1CC)=C\c1sc2ccc(OC)cc2[n+]1CCCS(=O)(=O)[O-] was read as PfHsp40 rescue 1, VHR inh abs 7, RN4220 kill 36, PrPC surface inh 5 and Sa ugtP lethal -18.
COc1cc(C=NNC(=O)c2sc(N)c(C#N)c2C)ccc1O was read as RN4220 kill 14 and Sa ugtP lethal 8.
For Cc1ccc(Cn2ccc(NC(=O)c3cc(-c4ccc5c(c4)OCO5)on3)n2)cc1 the results were PfHsp40 rescue 1, VHR inh abs 26, RN4220 kill 3 and Sa ugtP lethal 0.
`OCCCNc1nc(-c2ccc(Cl)cc2)nnc1-c1ccc(Br)cc1` gave PfHsp40 rescue 28*, VHR inh abs -2, RN4220 kill -9, PrPC surface inh 7 and Sa ugtP lethal -8.
`CC(=O)OCC1=C(C(=O)O)N2C(=O)C(NC(=O)c3ccc(COc4cccc(Cl)c4Cl)o3)C2SC1` (stereo not given) gave PfHsp40 rescue 2, VHR inh abs 17, RN4220 kill 100*, PrPC surface inh 9 and Sa ugtP lethal 100*.
Screening COc1ccc(OC)c(NC(=O)C(=O)C=C(O)c2cc(OC)ccc2OC)c1 returned RN4220 kill 2 and Sa ugtP lethal -11.
`COc1ccc(C2=CC(=O)CC(c3ccc(Cl)cc3)C2)cn1` (stereo not given) gave RN4220 kill 2 and Sa ugtP lethal 1.
Screening CC(NCCN(C)C)C1CCC2C3CCc4cc(O)ccc4C3CCC12C (stereo not given) returned PfHsp40 rescue 63* and PrPC surface inh -13.
O=[N+]([O-])c1ccc(/C=N/NC(=S)Nc2ccc(Cl)cc2Cl)s1 was read as PfHsp40 rescue 240*, VHR inh abs 11 and PrPC surface inh -6.
For O=C([O-])c1ccccc1-[n+]1c(-c2ccccc2)cc(-c2ccccc2)cc1-c1ccccc1 the results were PfHsp40 rescue 1, RN4220 kill 98*, PrPC surface inh -4 and Sa ugtP lethal 98*.
For O=C(NN=Cc1cccnc1)/C(=C\c1cccs1)NC(=O)c1ccccc1 the results were RN4220 kill 4 and Sa ugtP lethal 12.
`O=C(/C=C(\O)c1ccc(Cl)cc1)C(=O)NNC(=O)C(O)(c1ccccc1)c1ccccc1` gave PfHsp40 rescue 20, VHR inh abs 14, RN4220 kill -6 and Sa ugtP lethal 92*.
`O=c1[nH]nc(-c2ccc([N+](=O)[O-])o2)c(=O)[nH]1` gave PfHsp40 rescue 1, RN4220 kill 6, PrPC surface inh -42 and Sa ugtP lethal 17.
COC(=O)C(CC(C)C)NS(=O)(=O)N(Cc1ccccc1)C(CC(C)C)C(=O)OC (stereo not given) was read as RN4220 kill 8 and Sa ugtP lethal 12.
For Cc1ccc(/C=C/C(=O)Nc2nnc(SCc3ccc(C#N)cc3)s2)o1 the results were PfHsp40 rescue -1, VHR inh abs 60*, RN4220 kill 4, PrPC surface inh 4 and Sa ugtP lethal -23.
O=c1oc2cc(Oc3c([N+](=O)[O-])cc(C(F)(F)F)cc3[N+](=O)[O-])ccc2c2c1CCCC2 was read as PfHsp40 rescue 0, VHR inh abs 30, RN4220 kill 44, PrPC surface inh 0 and Sa ugtP lethal 94*.
For COc1cc(SC)ccc1C(=O)Nc1ccc(C)cc1C the results were PfHsp40 rescue -1, VHR inh abs -10, RN4220 kill 0, PrPC surface inh 14 and Sa ugtP lethal 6.
`COC(C(=O)NNS(=O)(=O)c1ccccc1[N+](=O)[O-])c1ccccc1` (stereo not given) gave PfHsp40 rescue 0, VHR inh abs 13, RN4220 kill 3, PrPC surface inh -7 and Sa ugtP lethal 13.
Screening COc1ccc(S(=O)(=O)N(CCc2ccccc2)CC(N)=O)cc1 returned PfHsp40 rescue 104*, VHR inh abs 8, RN4220 kill 6, PrPC surface inh 4 and Sa ugtP lethal 3.
CN(C)n1cccc1/C=C(\C#N)S(=O)(=O)c1cccc(Cl)c1 was read as PfHsp40 rescue 32*, VHR inh abs 0, RN4220 kill 5, PrPC surface inh 7 and Sa ugtP lethal 1.
Oc1ccc(C=NC2CCCCC2)c(O)c1 was read as PfHsp40 rescue 35*, VHR inh abs 2, RN4220 kill 4, PrPC surface inh -6 and Sa ugtP lethal 6.
`CC(C)(C)c1cc(NCCCn2ccnc2)n2ncc(-c3ccccc3)c2n1` gave PfHsp40 rescue 0, VHR inh abs 33, RN4220 kill 58, PrPC surface inh 10 and Sa ugtP lethal 85*.
Screening N#Cc1nc(-c2cccs2)oc1NCCc1ccccc1 returned PfHsp40 rescue 106*, VHR inh abs 15, RN4220 kill -3, PrPC surface inh 10 and Sa ugtP lethal -1.
Cc1ccc(C2C3C(=O)N(C)C(=O)C3[C@]3(Cc4ccccc4)C(=O)N(Cc4ccccc4)CC(=O)N23)o1 (stereo not given in full) was read as RN4220 kill -1 and Sa ugtP lethal 1.
For O=C(N/N=C/c1cccc([N+](=O)[O-])c1)c1cc(-c2ccc3c(c2)OCO3)n[nH]1 the results were PfHsp40 rescue 2, VHR inh abs 51* and PrPC surface inh 2.

Screening data (PubChem BioAssay)
